Compound activity (PubChem)
G9a inh – blocks human histone lysine methyltransferase G9a; Q96KQ7; G9a H3K9 monomethylation, AlphaScreen, 2 h; Potency, µM (highest dose often 102 µM), for the others: top-dose activity, negative = inhibition, hits mostly inhibitors; 350,000 tested, 8.8% active; AID 504332; note: % is set by controls: 0 for no effect and ±100 for the full control effect; nearly all actives have a fitted effect of over 75% in size
Target sequence (Q96KQ7 913-1193 limits assumed): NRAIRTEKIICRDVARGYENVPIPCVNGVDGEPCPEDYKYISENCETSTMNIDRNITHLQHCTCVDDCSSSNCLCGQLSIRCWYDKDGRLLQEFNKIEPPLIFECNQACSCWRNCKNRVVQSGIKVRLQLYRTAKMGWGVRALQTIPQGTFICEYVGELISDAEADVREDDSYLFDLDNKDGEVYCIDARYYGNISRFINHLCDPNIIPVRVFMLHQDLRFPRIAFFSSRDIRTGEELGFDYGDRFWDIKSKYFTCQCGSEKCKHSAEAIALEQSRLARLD
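Methyltransferase reactions run at room temperature for 2 h (20 nM enzyme, 500 nM biotin-H3K9 peptide, 20 uM SAM) after a 15 min compound preincubation; product detected by AlphaScreen beads and anti-H3K9me1 antibody.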
HP1b chromo inh – HP1-beta chromodomain-methylated histone interaction inhibition; P83916; AlphaScreen HP1-beta / biotin-H3K9me3 peptide binding; Potency, µM (series often up to 114 µM), for the others: at the highest dose activity change, negative = inhibition, most hits filed as inhibitors; 390,000 tested, 0.56% active; note: nearly all actives have a fitted effect of over 70% in size
Target sequence (P83916 whole entry, looked up): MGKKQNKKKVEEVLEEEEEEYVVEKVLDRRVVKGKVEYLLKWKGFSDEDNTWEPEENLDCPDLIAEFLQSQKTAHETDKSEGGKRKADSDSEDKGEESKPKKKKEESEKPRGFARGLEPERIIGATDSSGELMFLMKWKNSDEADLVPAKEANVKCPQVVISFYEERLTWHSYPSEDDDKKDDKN
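HP1-beta protein (50 nM final) preincubated 30 min at room temperature with biotinylated H3(1-18)K9me3 peptide (50 nM) in PBS pH 7.4, 0.01% Tween-20, then compound added for 30 min. AlphaScreen streptavidin donor/nickel chelate acceptor beads (10 ug/mL final), 30 min dark, luminescence read.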
BAZ2B inh – blocks human BAZ2B; AlphaScreen BAZ2B-H3K14Ac peptide displacement; Potency, µM (titrated, usually from 114 µM), without a hit: at the top dose activity change, negative = inhibition, most hits filed as inhibitors; 360,000 tested, 4.4% active; AID 504333; note: % is set by controls: 0 for no effect and ±100 for the full control effect; nearly all actives have a fitted effect of over 60% in size
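Inhibition is scored as reduced AlphaScreen emission. The BAZ2B/b-H3(5-23)K14Ac complex (50 nM each) in PBS pH 7.4, 0.01% Tween-20 meets compound (up to 110 uM) for 30 min at RT before bead addition.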
JMJD2A Tudor inh – blocks the human JMJD2A Tudor domain | O75164 | AlphaScreen JMJD2A-Tudor / H3K4me3 peptide binding | Potency, µM (top dose mostly 114 µM), without a hit: top-dose activity change, negative = inhibition, most hits filed as inhibitors | 390,000 tested, 4.4% active | AID 504339; note: % is set by controls: 0 for no effect and ±100 for the full control effect; nearly all actives have a fitted effect of over 50% in size
Sfp PPTase inh – blocks B. subtilis Sfp PPTase activity; Q9F4F7; Biochemical Sfp PPTase activity, qHTS; Potency, µM, inactives show largest response in the series, negative = inhibition, hits mostly inhibitors; 310,000 tested, 3.5% active;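 note: the enzyme is Sfp with the accession as filed and its product quenches rhodamine fluorescence; 0% = enzyme reaction without inhibitor and -100% = no enzyme wells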
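Reaction rates are the 30-min fluorescence difference (ex 525, em 598 nm) in wells containing 15 nM Sfp, 5 uM rhodamine-CoA and 12.5 uM BHQ-2-YbbR at pH 7.6 with 10 mM MgCl2.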
L3MBTL1 block – blocks human L3MBTL1 | AlphaScreen L3MBTL1–H3K9me1 peptide binding | Potency, µM (highest dose often 57.1 µM), without a hit: top-dose activity, negative = inhibition, actives largely listed as inhibitors | 230,000 tested, 0.66% active; note: % is set by controls: 0 for no effect and ±100 for the full control effect; nearly all actives have a fitted effect of over 60% in size
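First, the protein-peptide complex forms for 30 min at room temperature (L3MBTL1 50 nM, biotinylated H3K9me1 peptide 75 nM). Next, compounds are pin-transferred and incubated 30 min. Finally, AlphaScreen beads are added and read after 30 min.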
An asterisk follows results filed as active; ? = inconclusive; · = no result shown; ! = not active in a repeat; [ ] = dose if it differs, or a comment. An excerpt weighted towards active compounds, which were near 12% of everything screened. Calls come from the whole dose curve; as a rule, active = well fitted curve in the direction sought with a large enough effect; inconclusive = small, poorly fitted or top-dose-only effect, or another doubt; inactive = no such curve, though single readings can be large; an effect the other way counts as inactive or inconclusive. Potency is the fitted concentration of half-maximal effect.

SMILES	G9a inh	HP1b chromo inh	BAZ2B inh	JMJD2A Tudor inh	Sfp PPTase inh	L3MBTL1 block
Cc1c(Cl)cccc1NC(=O)NCc1ccc(F)cc1	50µM*	11%	-5%	-8%	3%	-3%
CCOC(=O)CNS(=O)(=O)c1ccc(F)cc1Br	·	29%	·	-12%	-9%	·
CCCCCCC#CC1C=CC(OC(=O)OCC)C(COC(=O)OCC)O1 (configuration not stated)	·	·	·	·	-3%	·
S=c1[nH]nc(-c2cc(-c3ccsc3)n[nH]2)n1-c1cccc2ccccc12	8.9µM*	1%	?	?	-15%	-11%
CCOc1ccc(S(=O)(=O)Nc2cccc(OC)c2)c2cccnc12	0%[59 µM]	22%	-19%	-22%	·	·
O=[N+]([O-])c1ccc(N2CCN(S(=O)(=O)c3ccccc3)CC2)cc1NCCN1CCOCC1	20µM*	-3%	-31%	-33%	-24%	-16%
Cc1nn(CCO)c2ncc(C(=O)c3cc(F)ccc3O)cc12	50µM*	14%	4%	11%	4%	·
N#Cc1ccsc1NC(=O)c1ccc(Cl)c([N+](=O)[O-])c1	·	4%	-29%	-6%	-3%	24%
CC(C)n1c(SCCCc2ccccc2)nc2c1c(=O)[nH]c(=O)n2C	35µM*	-10%	1%	-2%	?	10%
COc1ccccc1C(=O)n1nc(-c2ccco2)nc1SC	?	44%	-35%	-11%	-18%	·
CC(C)C[C@@H](C(=O)NC1CCN(Cc2ccccc2)CC1)N1C(=O)N2CCc3c([nH]c4ccccc34)[C@@]2(C)C1=O	?	?	?	40µM*	10%	?
COc1cccc(C(=O)NNC(=O)C(=O)N2CCCCC2)c1	50µM*	16%	-21%	-15%	10%	-3%
O=S(=O)(N=C(NS(=O)(=O)c1ccc(Cl)cc1)c1ccccc1)c1ccc(Cl)cc1	·	12%	·	-22%	·	3%
CCOc1ccc(NC(=O)COc2ccc(-n3cnnn3)cc2)cc1	39%[12.7 µM]	67%	-1%	-8%	·	0%
CCN1CCC(O)(/C=C/c2ccc(C(C)C)cc2)C(C(=O)/C=C/c2ccc(C(C)C)cc2)C1 (configuration not stated)	·	?	·	32µM*	·	·
Cc1ccc(C)n1-c1ccc(C(=O)O)cc1	8.9µM*	·	13µM*	·	-14%	·
Cc1ccc(Cl)cc1NC(=O)c1ccc(NC(=O)N2CCSc3ncccc32)cc1	-11%[59 µM]	0%	-12%	-18%	·	·
CCN1CCN(C(=O)c2cc3cc(F)ccc3[nH]2)CC1	-31%	16%	-12%	-14%	1%	·
CCOC(=O)c1cccc(NC(=O)CSc2nnc(CNc3ccc(C)cc3)n2CC)c1	?	13%	50µM*	-24%	0%	-6%
Cc1cc(C)cc(OCC(=O)N/N=C/c2ccco2)c1	-8%	17%	-16%	2%	14%	0%
CCOc1ccc(-c2nc(CSCC(=O)N3CCN(c4cccc(OC)c4)CC3)c(C)o2)cc1	?	?	?	56µM*	-5%	-21%
CCC(CN(C)C)Oc1cc(NCc2ccccc2)c2ncn(C(C)C)c2c1 (configuration not stated)	·	8%	·	89µM*	·	?
CCOc1ccccc1N1CCN(C(=O)c2ccccc2SCC(=O)N2CCCC2)CC1	?	57%	-20%	-10%	7%	·
COc1cccc(-c2cc(C(=O)Nc3ccc([N+](=O)[O-])cn3)c3ccccc3n2)c1	7.9µM*	6%	?	-19%	-5%	-14%
COc1ccc(CNC(=O)CSc2ncc3c(n2)-c2cc(Cl)ccc2N(C)S3(=O)=O)cc1	1%[59 µM]	12%	2%	-5%	·	·
SMILES	G9a inh	HP1b chromo inh	BAZ2B inh	JMJD2A Tudor inh	Sfp PPTase inh	L3MBTL1 block
O=C(N/N=C/C(Br)=C\c1ccccc1)c1ccc2nc[nH]c2c1	2%[59 µM]	38%	-22%	-34%	50µM*	-12%
CCCN1CCN(C(=O)c2ccccc2-c2nc3ccccc3s2)CC1	40µM*	23%	-31%	-24%	10%	-4%
CCc1sc(NC(=O)COC)nc1-c1ccccc1	35µM*	-22%	3%	-10%	-6%	-1%
CN(C)c1ccc(C(=O)NC2CCCc3ccccc32)cc1 (configuration not stated)	24%[12.7 µM]	28%	-29%	-4%	14%	-10%
O=C(Cn1c2[n+](c3ccc(C(F)(F)F)cc31)CCCCC2)c1cccc([N+](=O)[O-])c1	?	31%	-13%	-16%	6%	-7%
O=C(CCS(=O)(=O)c1cc(Br)cc2c1N(C(=O)C1CC1)CC2)Nc1ccc(F)cc1	-17%[59 µM]	19%	-6%	-16%	·	·
COc1ccc(NC(=O)CSc2cn[nH]n2)cc1OC	35µM*	33%	3%	-4%	10%	·
CC(C)NC(=O)CC1Nc2c3ccccc3nc(=S)n2C1=O (configuration not stated)	17%[2.33 µM]	54%	-1%	-2%	?	11%
CCc1cnc2c(c1SCC(=O)c1ccc(OC)cc1)c(=O)n(C)c(=O)n2C	1%[59 µM]	43%	1%	-4%	·	·
Nc1nnc(-c2ccc(F)cc2)s1	-2%[0.501 µM]	13%	-8%	-6%	-1%	4%
CC1CCCCC1N1CCN(C(=O)c2cccc(F)c2)CC1 (configuration not stated)	?	?	?	40µM*	-21%	3%
CCc1cccc(-n2c(=O)c3cccnc3n2CC(=O)Nc2ccccc2C(=O)OC)c1	5%[59 µM]	29%	5%	12%	·	·
Cc1ccc(C(=O)n2nc(-c3ccco3)nc2N)cc1	6%[59 µM]	43%	3%	-9%	-7%	-2%
CC(C)c1nccn1S(=O)(=O)c1cc(Cl)ccc1Cl	-2%[59 µM]	32%	-3%	-14%	-3%	9%
